Source: ChEMBL document CHEMBL1157539, “Thousands of chemical starting points for antimalarial lead identification” (Nature, 2010)

The compounds below were run on Plasmodium falciparum (assay: GSK_TCMDC: Inhibition of Plasmodium falciparum Dd2 in whole red blood cells, using parasite LDH activity as an index of growth. Test compounds present at 2uM).
Type: functional
Compound `Cl.OCCNc1nc(Nc2ccccc2)nc2ccccc12` has an Inhibition of 61%. For `N#Cc1cnc2cc(-c3cnc(CNCCN4CCOCC4)s3)ccc2c1Nc1ccc(Oc2ccccc2)cc1`, the Inhibition was 83%. With `CCCN(CCC)C(=O)c1cc(C(=O)N[C@@H](Cc2ccccc2)[C@H](O)CNC(C)(C)c2cccc(OC)c2)cc(N2CCCCS2(=O)=O)c1` the Inhibition was 74%. `Cc1cc(Cl)ccc1NC(=O)Nc1ccc2nccc(N3CCN(C)CC3)c2c1` gave an Inhibition of 74%. Compound `N#Cc1cccc(Nc2nccc(Nc3ccc(Oc4ccccc4)cc3)n2)c1` has an Inhibition of 17%. Work on `Oc1cc2c(cc1CN1CCN(Cc3cccs3)CC1)CCC2` yielded an Inhibition of 91%. `COc1ccc2nc(C)cc(NCc3ccc4ccccc4c3)c2c1.Cl` showed an Inhibition of 75%. Compound `O=C(Nc1cccc(CN2CCCN(Cc3cccnc3)CC2)c1)c1ccc(Cl)c(Cl)c1.O=C(O)C(F)(F)F` has an Inhibition of 19%. Compound `CC(=O)N[C@H](C(=O)Nc1cccc(-c2ccc(-c3nc4cccc(C)c4[nH]3)s2)c1)C(C)C` has an Inhibition of 29%. Compound `CCN(CC)CCN(Cc1ccc(-c2ccc(C(F)(F)F)cc2)cc1)C(=O)Cn1c(CCc2ccc(F)cc2)nc(=O)c2ccccc21.O=C(O)C(O)C(O)C(=O)O` has an Inhibition of 58%. With `Cc1ccccc1C1CCN(C2CCC(NC(=O)c3ccc(-c4cccs4)s3)CC2)CC1` (stereo not given) the Inhibition was 54%. For `CN1CCN(C(=O)CN2CCC3(CCC2=O)NC(=O)c2ccccc2O3)CC1` (stereo not given), the Inhibition was 98%. Compound `N#Cc1ccc(CN2CCCN(Cc3cccc(NC(=O)c4cc5ccccc5s4)c3)CC2)cc1.O=C(O)C(F)(F)F` has an Inhibition of 36%. For `Nc1ncc(-c2cccc(F)c2)cc1-c1nc2cc(F)ccc2[nH]1.O=C(O)C(F)(F)F`, the Inhibition was 88%. For `COc1cccc(C(=O)Nc2ccc(Nc3nc(C)cc(N4CCCCC4)n3)cc2)c1OC`, the Inhibition was 27%. `N#Cc1ccc(NC(=O)c2ccc(C(=O)NCCCCN3CCC(c4ccc5c(c4OCCOC4CCCCO4)CCCC5)CC3)cc2)cc1` (stereo not given) showed an Inhibition of 97%. With `Cn1c(NCc2cc(F)cc3c2OCOC3)nc2cc(Nc3ccnc(Nc4cccc(CS(C)(=O)=O)c4)n3)ccc21` the Inhibition was 100%. For `Cl.O=c1cc(NCCCNCc2cc3ccc(Br)cc3s2)[nH]c2ccccc12`, the Inhibition was 8%. In the case of `COc1ccc(C23Oc4cc(OC)cc(OC)c4C2(O)C2(CC3c3ccccc3)SCCCS2)cc1` (stereo not given), the Inhibition is reported as 97%. `Cc1cccc2nc(O)c([N+](=O)[O-])c(O)c12` showed an Inhibition of 0%. In the case of `COc1ccc(NC(=O)/C=C/c2ccccc2Cl)cc1OCCN1CCC(NCc2cccnc2)CC1`, the Inhibition is reported as 88%. `CC(=O)c1cccc(NC(=O)NC2CCN(CCCCCNC(=O)/C=C/c3ccc(Cl)c(Cl)c3)CC2)c1` gave an Inhibition of 1%. `CN1CCCN(Cc2cccc(-c3ccc(NS(=O)(=O)c4cccc5cccnc45)cc3)c2)CC1.O=C(O)C(F)(F)F` was tested, and the Inhibition was 87%. Work on `COc1ccc2c(=NN=Cc3cccc(C)n3)cc(-c3ccccc3)[nH]c2c1` yielded an Inhibition of 25%. `Cc1ccc2[nH]c(C)cc(=NN=Cc3ccc(Cl)cc3)c2c1` gave an Inhibition of 35%. For `O=C(CCc1c[nH]cn1)Nc1ccc(-c2ccc(-c3nc4cc(F)ccc4[nH]3)cc2)cc1`, the Inhibition was 58%. Work on `O=S(=O)(Nc1cccc(CCN2CCCCC2CCN2CCCC2)c1)c1ccc(-c2ccccc2)cc1` (stereo not given) yielded an Inhibition of 5%. Compound `Cc1cc(C(=O)Nc2ccc3c(c2)CCN3C2CCN(Cc3cccc(F)c3F)C2)no1` (stereo not given) has an Inhibition of 94%. Work on `Cl.O=C(Nc1ccc(NC2=NCCN2)cc1)c1ccc(C(=O)Nc2ccc(NC3=NCCN3)cc2)cc1` yielded an Inhibition of 86%. Compound `CCOc1cccc(C(=O)Nc2cccc(CN3CCCN(Cc4ccc(O)cc4)CC3)c2)c1.O=C(O)C(F)(F)F` has an Inhibition of 31%. `Cl.Cl.N=C(N)c1ccc(-c2cc(-c3cccc(C(=N)N)c3)on2)cc1` gave an Inhibition of 45%. `O=C(C=Cc1ccc(Cl)c(Cl)c1)NCCCCCN1CCC(CCCNC(=O)c2ccc3c(c2)OCO3)CC1` gave an Inhibition of 64%. Work on `O=C(Nc1ccc(Cl)cc1)N[C@H]1CCN(CCCCCNC(=O)C2CC2c2ccc(Cl)c(Cl)c2)C1` (stereo not given in full) yielded an Inhibition of 1%. With `CCCCCCN1CCCN(Cc2ccc(C(=O)Nc3cccc(CC)c3)cc2)CC1.O=C(O)C(F)(F)F` the Inhibition was 54%. Compound `CC(C)Cn1cc(C2CCN(CCN3CCC(CNC(=O)c4ccc(NC(=O)c5ccc(Cl)cc5)cc4)CC3)CC2)c2ccccc21` has an Inhibition of 99%. With `N#CN1CC[C@H](CS(=O)(=O)c2cccc(Br)c2)C1` the Inhibition was 74%. In the case of `Cc1nnsc1C(=O)Nc1cccc(-c2cccc(-c3nc4cc(F)ccc4[nH]3)c2)c1`, the Inhibition is reported as 45%. In the case of `Cc1cc(NC(=O)Nc2cccc(N(C)C)c2)c2ccccc2n1`, the Inhibition is reported as 95%. `CCOCCCNc1nc2cc(OC)c(OC)cc2c2nc(-c3ccccc3)nn12` was tested, and the Inhibition was 98%. Compound `O=S(=O)(Nc1cccc(CCN2CCC(N3CCCCC3)CC2)c1)c1ccc(Oc2ccccc2)cc1` has an Inhibition of 25%.

These compounds were tested on HepG2 (assay: GSK_TCMDC: Percent inhibition of human HepG2 cell line. Test compounds present at 10uM.).
Type: functional
`Cl.OCCNc1nc(Nc2ccccc2)nc2ccccc12` showed an Inhibition of 5%. With `N#Cc1cnc2cc(-c3cnc(CNCCN4CCOCC4)s3)ccc2c1Nc1ccc(Oc2ccccc2)cc1` the Inhibition was 30%. For `CCCN(CCC)C(=O)c1cc(C(=O)N[C@@H](Cc2ccccc2)[C@H](O)CNC(C)(C)c2cccc(OC)c2)cc(N2CCCCS2(=O)=O)c1`, the Inhibition was 16%. For `Cc1cc(Cl)ccc1NC(=O)Nc1ccc2nccc(N3CCN(C)CC3)c2c1`, the Inhibition was 0%. `N#Cc1cccc(Nc2nccc(Nc3ccc(Oc4ccccc4)cc3)n2)c1` was tested, and the Inhibition was 12%. In the case of `Oc1cc2c(cc1CN1CCN(Cc3cccs3)CC1)CCC2`, the Inhibition is reported as 10%. For `COc1ccc2nc(C)cc(NCc3ccc4ccccc4c3)c2c1.Cl`, the Inhibition was 21%. For `O=C(Nc1cccc(CN2CCCN(Cc3cccnc3)CC2)c1)c1ccc(Cl)c(Cl)c1.O=C(O)C(F)(F)F`, the Inhibition was 16%. `CC(=O)N[C@H](C(=O)Nc1cccc(-c2ccc(-c3nc4cccc(C)c4[nH]3)s2)c1)C(C)C` gave an Inhibition of 33%. Work on `CCN(CC)CCN(Cc1ccc(-c2ccc(C(F)(F)F)cc2)cc1)C(=O)Cn1c(CCc2ccc(F)cc2)nc(=O)c2ccccc21.O=C(O)C(O)C(O)C(=O)O` yielded an Inhibition of 42%. `Cc1ccccc1C1CCN(C2CCC(NC(=O)c3ccc(-c4cccs4)s3)CC2)CC1` (stereo not given) showed an Inhibition of 58%. Compound `CN1CCN(C(=O)CN2CCC3(CCC2=O)NC(=O)c2ccccc2O3)CC1` (stereo not given) has an Inhibition of 0%. `N#Cc1ccc(CN2CCCN(Cc3cccc(NC(=O)c4cc5ccccc5s4)c3)CC2)cc1.O=C(O)C(F)(F)F` showed an Inhibition of 31%. Compound `Nc1ncc(-c2cccc(F)c2)cc1-c1nc2cc(F)ccc2[nH]1.O=C(O)C(F)(F)F` has an Inhibition of 54%. `COc1cccc(C(=O)Nc2ccc(Nc3nc(C)cc(N4CCCCC4)n3)cc2)c1OC` gave an Inhibition of 47%. `N#Cc1ccc(NC(=O)c2ccc(C(=O)NCCCCN3CCC(c4ccc5c(c4OCCOC4CCCCO4)CCCC5)CC3)cc2)cc1` (stereo not given) gave an Inhibition of 72%. Compound `Cn1c(NCc2cc(F)cc3c2OCOC3)nc2cc(Nc3ccnc(Nc4cccc(CS(C)(=O)=O)c4)n3)ccc21` has an Inhibition of 0%. Compound `Cl.O=c1cc(NCCCNCc2cc3ccc(Br)cc3s2)[nH]c2ccccc12` has an Inhibition of 18%. `COc1ccc(C23Oc4cc(OC)cc(OC)c4C2(O)C2(CC3c3ccccc3)SCCCS2)cc1` (stereo not given) gave an Inhibition of 39%. With `Cc1cccc2nc(O)c([N+](=O)[O-])c(O)c12` the Inhibition was 0%. `COc1ccc(NC(=O)/C=C/c2ccccc2Cl)cc1OCCN1CCC(NCc2cccnc2)CC1` gave an Inhibition of 12%. `CC(=O)c1cccc(NC(=O)NC2CCN(CCCCCNC(=O)/C=C/c3ccc(Cl)c(Cl)c3)CC2)c1` showed an Inhibition of 7%. For `CN1CCCN(Cc2cccc(-c3ccc(NS(=O)(=O)c4cccc5cccnc45)cc3)c2)CC1.O=C(O)C(F)(F)F`, the Inhibition was 44%. `COc1ccc2c(=NN=Cc3cccc(C)n3)cc(-c3ccccc3)[nH]c2c1` showed an Inhibition of 0%. `Cc1ccc2[nH]c(C)cc(=NN=Cc3ccc(Cl)cc3)c2c1` gave an Inhibition of 0%. With `O=C(CCc1c[nH]cn1)Nc1ccc(-c2ccc(-c3nc4cc(F)ccc4[nH]3)cc2)cc1` the Inhibition was 26%. For `O=S(=O)(Nc1cccc(CCN2CCCCC2CCN2CCCC2)c1)c1ccc(-c2ccccc2)cc1` (stereo not given), the Inhibition was 31%. `Cc1cc(C(=O)Nc2ccc3c(c2)CCN3C2CCN(Cc3cccc(F)c3F)C2)no1` (stereo not given) was tested, and the Inhibition was 0%. In the case of `Cl.O=C(Nc1ccc(NC2=NCCN2)cc1)c1ccc(C(=O)Nc2ccc(NC3=NCCN3)cc2)cc1`, the Inhibition is reported as 15%. For `CCOc1cccc(C(=O)Nc2cccc(CN3CCCN(Cc4ccc(O)cc4)CC3)c2)c1.O=C(O)C(F)(F)F`, the Inhibition was 23%. Work on `Cl.Cl.N=C(N)c1ccc(-c2cc(-c3cccc(C(=N)N)c3)on2)cc1` yielded an Inhibition of 7%. Work on `O=C(C=Cc1ccc(Cl)c(Cl)c1)NCCCCCN1CCC(CCCNC(=O)c2ccc3c(c2)OCO3)CC1` yielded an Inhibition of 38%. `O=C(Nc1ccc(Cl)cc1)N[C@H]1CCN(CCCCCNC(=O)C2CC2c2ccc(Cl)c(Cl)c2)C1` (stereo not given in full) showed an Inhibition of 24%. `CCCCCCN1CCCN(Cc2ccc(C(=O)Nc3cccc(CC)c3)cc2)CC1.O=C(O)C(F)(F)F` gave an Inhibition of 31%. With `CC(C)Cn1cc(C2CCN(CCN3CCC(CNC(=O)c4ccc(NC(=O)c5ccc(Cl)cc5)cc4)CC3)CC2)c2ccccc21` the Inhibition was 28%. With `N#CN1CC[C@H](CS(=O)(=O)c2cccc(Br)c2)C1` the Inhibition was 8%. `Cc1nnsc1C(=O)Nc1cccc(-c2cccc(-c3nc4cc(F)ccc4[nH]3)c2)c1` was tested, and the Inhibition was 35%. `Cc1cc(NC(=O)Nc2cccc(N(C)C)c2)c2ccccc2n1` gave an Inhibition of 0%. `CCOCCCNc1nc2cc(OC)c(OC)cc2c2nc(-c3ccccc3)nn12` showed an Inhibition of 10%. `O=S(=O)(Nc1cccc(CCN2CCC(N3CCCCC3)CC2)c1)c1ccc(Oc2ccccc2)cc1` showed an Inhibition of 28%.
